# Source: PubChem BioAssay AID434955 (Southern Research Specialized Biocontainment Screening …, 2010)
# Values joined by “and” are separate entries in the source; they are usually repeats but may differ in a detail not shown here. Equal values may be shown once. Screen size: about 330,000 compounds; about 880 (0.27%) were called active. Another 1% or so got no clear call; they are omitted. No rule for the calls is given here. These entries were drawn from the full list.
# Test: beta-lactam sensitization of Mtb H37Rv, H37Rv (AID 434955);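 also: growth measured after seven days incubation then overnight dye step; 0% = bacteria only wells and 100% = bacteria with antibiotic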
# Details: M. tuberculosis H37Rv growth with meropenem, percent inhibition, at 25 µM
# [1] = measured here: primary screen without meropenem
Compound,inhibition (stronger effect = higher value),inhibition [1]
O=C(CCc1nc(-c2ccccc2)no1)Nc1cccc(C(=O)NC2CC2)c1,1.26% (inactive),4.5%
COc1ccc(/C=N/n2c(C)cc(C)cc2=O)cc1,3.19% (inactive),-1.76%
COC(=O)c1ccc(NS(=O)(=O)c2cc3c4c(c2)C(C)C(=O)N4CCC3)cc1 (stereo not given),-8.75% (inactive),-4.77%
CCC1CO/C(=C(\C(=C(Cl)Cl)N2CCOCC2)[N+](=O)[O-])N1 (stereo not given),-17.5% (inactive),-10.3%
CCOC(=O)N1CCN(C(=O)C2CCN(S(C)(=O)=O)CC2)CC1,2.13% (inactive),-5.28%
O=c1[nH]c(=O)n(Cc2ccco2)c2c1C(C(F)(F)F)(C(F)(F)F)N=C(c1ccco1)N2,-12.9% (inactive),-21.1%
O=c1c2ccccc2ncn1CCCCOc1ccccc1F,-1.85% (inactive),11.4%
Cn1nc(C(F)(F)F)cc1C(=O)O,-2.73% (inactive),4.91%
O=C1CC2(CCCC2)Oc2ccc(Cl)cc21,-2.7% (inactive),-12.8%
COc1ccc(C2C(C(C)=O)=C(O)C(=O)N2c2nccs2)cc1 (stereo not given),-8% (inactive),-1.43%
NC(=O)COC(=O)c1sc2cc(F)ccc2c1Cl,40.4% (inactive),37.9%
O=C(NC(Cc1ccccc1)C(=O)O)/C(=C\c1ccccc1)NC(=O)c1ccco1 (stereo not given),-13.2% (inactive),-12.5%
CN1CCc2nc(SC(C(=O)O)c3ccccc3)c(C#N)c(-c3cccs3)c2C1 (stereo not given),-5.45% (inactive),-0.72%
CCOc1cc(C)ccc1OCc1nnc(SCC(=O)Nc2cccc(C(=O)O)c2)n1-c1ccccc1,-1.64% (inactive),-0.86%
CCOC(=O)c1ccc(NC(=O)C2CC(=O)N(c3ccc4c(c3)OCCO4)C2)cc1 (stereo not given),-4.22% (inactive),4.56%
O=C(c1ccc(F)cc1)n1c(=S)nc2ccccn21,-3.39% (inactive),-1.53%
CN1CCN(NC(=O)Nc2ccc(Br)cc2)CC1,5.75% (inactive),6.69%
CC(=O)C1=C(C)NC(=O)NC1c1ccc2c(c1)OCO2 (stereo not given),-1.59% (inactive),7.05%
COc1ccc(NC2CCCN(C(=O)c3ccncc3)C2)cc1 (stereo not given),-5.62% (inactive),1.6%
Cc1cc(C)cc(N(CCC#N)C(=O)CN2C(=O)NC3(CCCC3)C2=O)c1,-5.09% (inactive),-6.67%

Compound,inhibition (stronger effect = higher value),inhibition [1]
CC(C)N1CCC(NC(=O)Nc2ccccc2)CC1,-9.18% (inactive),-1.81%
Cc1ccc(NS(=O)(=O)c2ccc(-c3coc(C)n3)cc2)c(C)c1,-2.05% (inactive),3.59%
COc1ccc(C(=O)NC(C)Cn2nc(C)cc2C)cc1OC1CCN(C(C)=O)CC1 (stereo not given),-1.95% (inactive),-5.6%
COCCCNC(=O)Cc1ccc(-n2c(C)nc3cccnc32)cc1,-2.02% (inactive),-1.03%
O=C(NCCC1=CCCCC1)c1ccc(-n2cncn2)cc1,3.02% (inactive),10.8%
CC1CCN(S(=O)(=O)c2ccc(NC(=O)C3CC(=O)N(c4ccccc4)C3)cc2)CC1 (stereo not given),1.58% (inactive),6.16%
COc1ccc(OC)c(NC(=O)c2cccc(S(=O)(=O)N3CCN(C(C)=O)CC3)c2)c1,1.25% (inactive),1.6%
CCc1nn(CCCN2CCN(c3cccc(Cl)c3)CC2)c(=O)n1CCOc1ccccc1,-2.61% (inactive) and 5.29% (inactive),51.1% and 50%
COc1ccc(C)c(Cn2c(-c3nonc3N)nc3ccccc32)c1,-3.23% (inactive),-5.86%
C=CCSc1ccc(S(=O)(=O)N2CCN(C)CC2)cn1,-0.58% (inactive),5.36%
Cc1ccc(C(=O)NN(CCC#N)C2=NS(=O)(=O)c3ccccc32)cc1,-5.01% (inactive),-4.15%
CC(NC(=S)NC1CCCCC1)C(c1ccccc1)N1CCOCC1 (stereo not given),-1.18% (inactive),-9.18%
COC(=O)N/N=C/c1c[n+]([O-])c2ccccc2[n+]1[O-],99.7% (inactive),100%
Nn1c(SCC(=O)NC2CCCc3ccccc32)nnc1C1CC1 (stereo not given),-6.27% (inactive),-8.89%
Cn1nnnc1-c1cc(Cl)cc(Cl)c1,-6.9% (inactive),-5.1%
FC(F)(F)COc1nc(N2CCCCC2)nc(N2CCNCC2)n1,-3.65% (inactive),-3.73%
Cc1ccc(S(=O)(=O)N(C)c2ccc(OCC(=O)OCc3ccc(C#N)cc3)cc2)cc1,94.4% (inactive),93.2%
O=C(c1cc(-c2ccc(Cl)cc2)on1)N1CCN(c2ccccc2)CC1,4.32% (inactive),0.26%
Nc1c(N(CCO)C(=O)C2CCCCC2)c(=O)[nH]c(=O)n1Cc1ccccc1,1.76% (inactive),-2.9%
Cc1ccc(N2CC(C(=O)Nc3cc(Cl)ccc3-n3cncn3)CC2=O)cc1 (stereo not given),-7.41% (inactive),3.62%
